From PubChem BioAssay (NCI)
The panel holds about 83,000 compounds, 20% with a hit somewhere; the sample as a whole holds those more often.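 For each line, cells grew in 96-well plates with the test compound present at a single concentration for 48 hours.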 Activity calls are given as the source filed them. How the source made its calls: active means growth percent below 10; inactive means the rest.

test system: MCF7 breast; assay: NCI-60 one-dose screen, 48 h (100 = growth as untreated, 0 = no growth, -100 = all killed); settings: 10 µM

Row | Compound | growth
1 | COc1cc2c3c(n([C@@H]4CCOC4)c(=O)c2cc1OC)-c1cc2c(cc1C3=O)OCO2 | 13.5% (inactive)
2 | COc1ccc(-c2cc(-c3ccccc3)nc(SCCCCCCC(=O)NO)n2)cc1 | 30.4% (inactive)
3 | COc1ccc(-c2nn(-c3cccc(Cl)c3)cc2-c2c(C#N)c(=O)n3[nH]c(-c4ccccc4)nc3c2C#N)cc1 | 63.4% (inactive)
4 | Clc1nc2ccccc2cc1Cn1nnc(Cc2ccccc2)n1 | 45.8% (inactive)
5 | CN1CCc2c(sc3nc4n(-c5ccc(Cl)cc5)cnn4c(=O)c23)C1 | 70.6% (inactive)
6 | O=C(CCCCNC(=O)c1nc(-c2ccccc2)n(-c2ccccc2)n1)NO | 67.6% (inactive)
7 | Cc1c2c[n+](C(C)C)ccc2c(C)c2c1[nH]c1ccccc12 | 3.87% (active)
8 | Cc1c2cnccc2c(C)c2c1c1cc(O)ccc1n2C(C)C | -3.2% (active)
9 | CC(C)(C)OC(=O)CN1CCc2c(sc3ncnc(N/N=C/c4cccc5ccccc45)c23)C1 | -24.5% (active)
10 | Nc1nc(-c2cccnc2)nc2c1sc(=S)n2-c1ccccc1 | 94.4% (inactive)
11 | CC(C)(C)OC(=O)N1CCc2c(sc3ncnc(N/N=C/c4cccc(Br)c4)c23)C1 | 5.3% (active)
12 | O=C(CCCSc1nc(-c2ccc(Cl)cc2)cc(-c2ccc(Cl)cc2)n1)NO | 2.7% (active)
13 | CN1CCc2c(sc3nc4n(-c5ccc(Cl)cc5)c(=O)[nH]n4c(=O)c23)C1 | 91.7% (inactive)
14 | CCNc1nc(C(F)(F)F)nc2c1sc(=S)n2-c1ccccc1 | 96.4% (inactive)
15 | IC(I)I | 100% (inactive)
16 | Cc1cc(NC(=O)c2ccc(C)c(Nc3nccc(-c4cccnc4)n3)c2)cc(-n2cnc(C)c2)c1 | 24.4% (inactive)
17 | c1cncc(-c2csc(-c3c[nH]c4ccccc34)n2)c1 | 77.3% (inactive)
18 | Cc1ccc(NC(=S)NNC(=S)Nc2ccc(C)cc2)cc1 | 29.3% (inactive)
19 | Cc1ccc(C2=NN(c3ccc(S(C)(=O)=O)cc3)C(=O)CC2)cc1 | 16.2% (inactive)
20 | CCc1ccc(C2=NN(c3ccc(S(C)(=O)=O)cc3)C(=O)CC2)cc1 | 26% (inactive)
21 | COc1ccc(-c2nn(-c3cccc(Cl)c3)cc2/C=C2\NC(=S)N(c3ccc(Cl)cc3)C2=O)cc1 | 19.3% (inactive)
22 | COc1ccc(-c2nn(-c3cccc(Cl)c3)cc2-c2c(C#N)c(=O)n3[nH]c(-c4ccc(C)cc4)nc3c2C#N)cc1 | 21.2% (inactive)
23 | c1cnc2[nH]cc(-c3nc(-c4ccsc4)cs3)c2c1 | 57.7% (inactive)
24 | O=C1NC(=O)c2c(CCCSc3nc4ccccc4c(=O)n3CCc3ccccc3)cccc21 | 83.5% (inactive)
25 | CCOC(=O)c1sc2ncnc(Nc3ccc4c(cnn4C(=O)Nc4ccc(C)c(Cl)c4)c3)c2c1C | 87.8% (inactive)
26 | Nc1ccccc1NC(=O)c1ccc(CCCC(=O)Nc2ccc(C3CC3N)cc2)cc1 (centres undefined) | 17.7% (inactive)
27 | Cc1c(O)c(=O)ccn1C1CCC(CC2CCC(n3ccc(=O)c(O)c3C)CC2)CC1 (centres undefined) | 15.9% (inactive)
28 | Cc1c2cnccc2c(C)c2c1oc1ccccc12 | 43.7% (inactive)

test system: HCT-116 colon; assay: as above; settings: 10 µM

Row | Compound | growth
29 | COc1ccc2nc(Cl)c(Cn3nnc(Cc4ccccc4)n3)cc2c1 | 29.2% (inactive)
30 | C=C/C(C)=C/C[C@]1(C)[C@H](C)[C@@H](OC(=O)CCC)[C@H](O)[C@@]23C(=C[C@H](OC)C[C@@H]12)[C@@H](OC(=O)CCC)O[C@H]3OC(C)=O | -70.3% (active)
31 | COc1ccc(-c2cc(-c3cc(OC)ccc3OC)nc(N)c2C#N)cc1 | 35.1% (inactive)
32 | COc1ccc(-c2nn(-c3cccc(Cl)c3)cc2-c2cc(-c3ccccc3)nc(N)n2)cc1 | 5.52% (active)
33 | COc1ccccc1-n1c(-c2sc(NC(C)=O)nc2C)n[nH]c1=S | 98.3% (inactive)
34 | COc1cc(-c2ccc[nH]2)[nH]c1/C=C1\N=C(C)C(C(=O)NC(C)C)=C1C | 4.6% (active)
35 | COc1ccc(-c2nn(-c3cccc(Cl)c3)cc2C=C(C#N)C#N)cc1 | -40.9% (active)
36 | CCn1c2ccc(O)cc2c2c(C)c3c[n+](C)ccc3c(C)c21 | 33.9% (inactive)
37 | CC[C@H]1OC(=O)[C@H](C)[C@@H](O[C@H]2C[C@@](C)(OC)[C@@H](O)[C@H](C)O2)[C@H](C)[C@@H](O[C@@H]2O[C@H](C)C[C@H](N(C)C)[C@H]2O)[C@](C)(OC)C/C(C)=C2/O[C@@]1(C)C=C2C | 4.59% (active)
38 | N#Cc1c(-c2ccc(Cl)cc2)cc(-c2cc(O)ccc2O)nc1N | 19.8% (inactive)
39 | COc1cc2c3c(n([C@@H]4CCOC4)c(=O)c2cc1OC)-c1cc2c(cc1C3=O)OCO2 | 27.1% (inactive)
40 | COc1ccc(-c2cc(-c3ccccc3)nc(SCCCCCCC(=O)NO)n2)cc1 | 25.1% (inactive)
41 | Clc1nc2ccccc2cc1Cn1nnc(Cc2ccccc2)n1 | 35.1% (inactive)
42 | CN1CCc2c(sc3nc4n(-c5ccc(Cl)cc5)cnn4c(=O)c23)C1 | 98% (inactive)
43 | O=C(CCCCNC(=O)c1nc(-c2ccccc2)n(-c2ccccc2)n1)NO | 54.6% (inactive)
44 | Cc1c2c[n+](C(C)C)ccc2c(C)c2c1[nH]c1ccccc12 | 20.1% (inactive)

Row | Compound | growth
45 | Cc1c2cnccc2c(C)c2c1c1cc(O)ccc1n2C(C)C | -49.4% (active)
46 | CC(C)(C)OC(=O)CN1CCc2c(sc3ncnc(N/N=C/c4cccc5ccccc45)c23)C1 | 26% (inactive)
47 | Nc1nc(-c2cccnc2)nc2c1sc(=S)n2-c1ccccc1 | 70.7% (inactive)
48 | CC(C)(C)OC(=O)N1CCc2c(sc3ncnc(N/N=C/c4cccc(Br)c4)c23)C1 | 29.6% (inactive)
49 | IC(I)I | 106% (inactive)
50 | Cc1cc(NC(=O)c2ccc(C)c(Nc3nccc(-c4cccnc4)n3)c2)cc(-n2cnc(C)c2)c1 | -64.1% (active)
51 | c1cncc(-c2csc(-c3c[nH]c4ccccc34)n2)c1 | 82.6% (inactive)
52 | Cc1ccc(NC(=S)NNC(=S)Nc2ccc(C)cc2)cc1 | 34.5% (inactive)
53 | Cc1ccc(C2=NN(c3ccc(S(C)(=O)=O)cc3)C(=O)CC2)cc1 | 17.7% (inactive)
54 | CCc1ccc(C2=NN(c3ccc(S(C)(=O)=O)cc3)C(=O)CC2)cc1 | 15.7% (inactive)
55 | COc1ccc(-c2nn(-c3cccc(Cl)c3)cc2/C=C2\NC(=S)N(c3ccc(Cl)cc3)C2=O)cc1 | 0.814% (active)
56 | c1cnc2[nH]cc(-c3nc(-c4ccsc4)cs3)c2c1 | 89.9% (inactive)
57 | O=C1NC(=O)c2c(CCCSc3nc4ccccc4c(=O)n3CCc3ccccc3)cccc21 | 80% (inactive)
58 | Nc1ccccc1NC(=O)c1ccc(CCCC(=O)Nc2ccc(C3CC3N)cc2)cc1 (centres undefined) | 8.68% (active)
59 | Cc1c2cnccc2c(C)c2c1oc1ccccc12 | 45% (inactive)
